Data as given in PubChem BioAssay (NCATS).
Records with an inconclusive call do not appear. The source made the active and inactive calls. Calls follow the shape of the dose curve; as a rule, active = well fitted curve in the direction sought with a large enough effect in the signal ratio (not every such curve was filed as active); inconclusive = small, poorly fitted or top-dose-only effect, or effect the other way, or a change in a side signal; inactive = no such curve, though single readings can be large or run the other way; the % refers to the signal ratio.

molecular target: Tyrosine-protein phosphatase non-receptor type substrate 1 (Homo sapiens) + Leukocyte surface antigen CD47 (Homo sapiens) (UniProt P78324+Q08722); test: CD47-SIRPalpha protein protein interaction - HTRF assay qHTS validation (AID 1347058); settings: TR-FRET HTRF CD47-His / biotin-SIRPalpha binding, ratio 665/615; series mostly up to 38.3 µM
Source text: SIRPalpha is a myeloid cell expressed immunomodulatory receptor that binds the tumor expressed immune checkpoint CD47. Therapeutic disruption of this interaction leads to immune-mediated tumor rejection. This assay was used to quantitate CD47-SIRPalpha binding biochemically and evaluate chemical libraries for novel CD47-SIRPalpha inhibitors. To recapitulate the biological interaction of CD47 and SIRPalpha, we designed expression constructs to produce their recombinant, soluble, extracellular interaction domains. CD47 was produced with an N-terminal 6His tag. SIRPalpha was produced with an N-terminal Avi-Tag for site-specific biotin incorporation. The CD47-SIRPalpha interaction was measured by TR-FRET using affinity tag linked reagents (anti-6His-Eu donor and streptavidin-XL665 acceptor). SIRPalpha without biotin incorporation was used as a positive control inhibitor.
SEQUENCE No. (e.g., 1, 2, 3, etc.); […] (e.g., Cells, Incubation, Reagent, etc.); VALUE and DESCRIPTION.
1a. Reagent. 3 uL CD47-His (12.5 nM) and Anti-His Eu Donor reagent (0.7 nM) added to respective wells in Assay buffer; white/solid bottom high base, med bind 1536-well plates (Greiner 789075)
1b. Reagent. 2 uL Assay buffer negative control for background fluorescence
2. Reagent. 23 nL library compounds (7-pt, 1:4 intraplate titration series) or DMSO control transferred by Pin Tool
3. Centrifuge. Centrifuge plate for 30 s at 1000 RPM
4. Incubation.#Incubate reagents at room temperature for 30 min, protected from light
5. Reagent. 2 uL SIRPalpha-biotin (100 nM) in Assay buffer
6. Incubation.#Incubate reagents at room temperature for 30 min, protected from light
7. Reagent. 1 uL SAV-XL665 (85 nM) acceptor reagent added to respective wells
8. Centrifuge. Centrifuge plate for 30 s at 1000 RPM
9. Incubation. Incubate reagents at room temperature for 30 min, protected from light
10. Detector. Measure Top TR-FRET on EnVision (Eu/APC filter set); calculate ratio Ch1/Ch2
1. Assay buffer composition.#Phosphate buffered saline (PBS; 10 mM Phosphate, 137 mM NaCl, and 2.7 mM KCl; pH 7.4), 0.05% IGEPAL CA-630
2. 23nL of […] library compounds (7 plates) or DMSO vehicle control transferred to 9 Greiner white/solid bottom high base, TC plates in 7 interplate 1:5 titrations (see Yasgar, A. et al. 2008) with Pintool. Two of the 9 plates are DMSO-only in compound field at beginning and end of compound library-treated plates.
10. Detector settings#Mirror = LANCE/DELFIA Dual Enh; Ex. Filter = UV2[TRF] 320; Em. Filter = APC 665; 2nd Em. Filter = Europium 615; Measurement h = 6.5; Ex. light (%) = 100; Delay = […]; Window t = 100 us; No. Seq. windows = 1; Time between flashes = 2000us; No. of flashes = 100; No. of flashes for 2nd detector = 100; Calculation: "Ratio Ch1/Ch2"

Sequence of Tyrosine-protein phosphatase non-receptor type substrate 1 (Homo sapiens) + Leukocyte surface antigen CD47 (Homo sapiens) (P78324 whole entry, looked up, the tested form may be a part): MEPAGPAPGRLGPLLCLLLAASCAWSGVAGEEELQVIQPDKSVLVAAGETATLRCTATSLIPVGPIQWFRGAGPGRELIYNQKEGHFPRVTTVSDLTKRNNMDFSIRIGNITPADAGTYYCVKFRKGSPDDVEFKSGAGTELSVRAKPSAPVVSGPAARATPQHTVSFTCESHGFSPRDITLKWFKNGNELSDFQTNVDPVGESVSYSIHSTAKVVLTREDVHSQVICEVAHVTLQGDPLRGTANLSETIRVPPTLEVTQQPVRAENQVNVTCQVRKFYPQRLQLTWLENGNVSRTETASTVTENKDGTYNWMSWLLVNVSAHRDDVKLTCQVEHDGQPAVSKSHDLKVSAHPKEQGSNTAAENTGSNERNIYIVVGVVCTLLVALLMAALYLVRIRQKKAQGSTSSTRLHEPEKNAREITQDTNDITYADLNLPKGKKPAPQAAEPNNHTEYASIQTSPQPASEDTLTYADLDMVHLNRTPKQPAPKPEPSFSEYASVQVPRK
Sequence of Tyrosine-protein phosphatase non-receptor type substrate 1 (Homo sapiens) + Leukocyte surface antigen CD47 (Homo sapiens) (Q08722 whole entry, looked up, the tested form may be a part): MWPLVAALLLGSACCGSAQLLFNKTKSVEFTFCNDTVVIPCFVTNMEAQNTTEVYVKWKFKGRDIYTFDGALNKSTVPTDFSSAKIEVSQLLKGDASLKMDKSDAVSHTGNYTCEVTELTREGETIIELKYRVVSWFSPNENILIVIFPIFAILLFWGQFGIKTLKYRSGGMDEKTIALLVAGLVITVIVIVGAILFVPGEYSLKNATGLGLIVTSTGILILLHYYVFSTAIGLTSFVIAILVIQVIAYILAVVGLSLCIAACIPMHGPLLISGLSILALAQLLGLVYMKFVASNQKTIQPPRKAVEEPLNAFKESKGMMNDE

Compound | outcome
O=C(c1ccccc1)c1ccc2n1CCC2C(=O)O (stereo not drawn) | inactive
CCOC(=O)C1=C(O)C(=O)N(Cc2ccccc2)C1 | inactive
C[C@H](Cc1ccc(O)c(O)c1)[C@@H](C)Cc1ccc(O)c(O)c1 | inactive
O=C(O)c1cccnc1Nc1cccc(C(F)(F)F)c1 | inactive
O=C(CCc1ccc(O)cc1)c1c(O)cc(O)cc1O | inactive
CC(C)c1ccc2c(c1)c(SC(C)(C)C)c(CC(C)(C)C(=O)O)n2Cc1ccc(Cl)cc1 | inactive
Cc1cccc(-c2[nH]ncc2-c2ccc3ncccc3n2)n1 | inactive
CN(C)CCCC1(c2ccc(F)cc2)OCc2cc(C#N)ccc21 (stereo not drawn) | inactive
C[C@@H](c1ncncc1F)[C@](O)(Cn1cncn1)c1ccc(F)cc1F | inactive
c1cnc2cc3c(cc2n1)C1CNCC3C1 | inactive
Oc1ccc2ccccc2c1SSc1c(O)ccc2ccccc12 | inactive
COc1ccc2cc([C@H](C)C(=O)O)ccc2c1 | inactive
O=c1cc(N2CCOCC2)oc2c(-c3ccccc3)cccc12 | inactive
CNC[C@H](O)c1ccc(O)c(O)c1 | inactive
Cc1cc(Cl)ccc1OCCCC(=O)NO | inactive
CCN(CC)C(=S)SSC(=S)N(CC)CC | inactive
Nc1nc(OCc2ccccc2)c2[nH]cnc2n1 | inactive
COc1ccccc1N1CCN(CCN(C(=O)C2CCCCC2)c2ccccn2)CC1 | inactive
NNc1nncc2ccccc12 | inactive
COc1cc2c(cc1OC)C1CC(=O)C(CC(C)C)CN1CC2 (stereo not drawn) | inactive
Cc1c(OCC(F)(F)F)ccnc1CS(=O)c1nc2ccccc2[nH]1 (stereo not drawn) | inactive
CC(=O)N1CCN(c2ccc(OC[C@H]3CO[C@](Cn4ccnc4)(c4ccc(Cl)cc4Cl)O3)cc2)CC1 | inactive
O=C1c2c(O)cc(O)cc2OC(c2ccc(O)c(O)c2)C1O (stereo not drawn) | inactive
CCOC(=O)C(C)Oc1cccc2c(=O)n(CC(=O)Nc3ccc4c(c3)OCCO4)ccc12 (stereo not drawn) | inactive
C[C@@H](N)C1CCC(C(=O)Nc2ccncc2)CC1 (stereo partly drawn) | inactive
CN(C)C(=O)[C@H](O)[C@H](Cc1ccccc1)NC(=O)c1cc2cc(Cl)ccc2[nH]1 | inactive
Clc1ccc2c(N3CCN(CCCN4CCN(c5ccnc6cc(Cl)ccc56)CC4)CC3)ccnc2c1 | inactive
NCCCCNCCCN | inactive
